According to PubChem BioAssay AID652042 (Broad Institute, 2013):
Screen size: about 1,100 compounds; about 350 (32%) were called active. How the calls were made is not given here. A selection follows. Entries with a potency or affinity are not part of this list.

Assay: CEM21 lymphoblast cell cytotoxicity, dose response, cytotoxicity control for viral fusion inhibitor project, CellTiter-Glo luminescence, cherry-picked (AID 652042)
Conditions: CEM21 cells viability, CellTiter-Glo ATP luminescence, 24 h; series mostly up to 35 µM
In the case of `C=C1CCN([C@@H](Cc2ccccc2)C(=O)NCCC(C)C)S(=O)(=O)c2ccccc21`, the activity change, negative = cytotoxicity is reported as “inactive”. For `O=C(NCCc1ccccc1)c1ccc2c(c1)OCCO2`, the activity change, negative = cytotoxicity was “inactive”. With `CSCCC(NS(=O)(=O)c1ccc2c(c1)oc(=O)n2C)C(=O)NC1CCCc2ccccc21` (centres undefined) the activity change, negative = cytotoxicity was “inactive”. With `CC(=O)c1ccc([C@H]2C[C@@]34CN(C(=O)OC(C)(C)C)S(=O)(=O)[C@H]3C[C@H]2O4)cc1` the activity change, negative = cytotoxicity was “inactive”. In the case of `CN(C)CC(=O)Nc1ccc2c(c1)[C@H]1C[C@@H](CC(=O)NCCc3ccccc3)O[C@H](CO)[C@H]1O2`, the activity change, negative = cytotoxicity is reported as “inactive”. In the case of `O=C(Nc1cccc(C(=O)O)c1)Nc1ccc2c(c1)OCO2`, the activity change, negative = cytotoxicity is reported as “inactive”. For `COc1ccc(NC(=O)C2CCCN2S(=O)(=O)c2ccc3c(c2)CCC(=O)N3)cc1Cl` (centres undefined), the activity change, negative = cytotoxicity was “inactive”. With `O=C(COc1ccc(-n2cnnn2)cc1)Nc1ccc(F)c(F)c1` the activity change, negative = cytotoxicity was “inactive”. For `Cn1cccc1C(=O)OCC(=O)NCCc1ccc(S(N)(=O)=O)cc1`, the activity change, negative = cytotoxicity was “inactive”. For `Cc1cc2c3c(c1)C1(SCC(=O)N1c1ccc(F)cc1)C(=O)N3C(C)(C)CC2C` (centres undefined), the activity change, negative = cytotoxicity was “inactive”. With `CCN(CC)S(=O)(=O)c1cc(NC(=O)C(=O)c2c(-c3ccccc3)cc3ccccn23)ccc1C` the activity change, negative = cytotoxicity was “inactive”. In the case of `CC(C)N(Cc1nc(-c2ccccc2)no1)C(=O)CN(C)S(=O)(=O)c1ccc(Br)cc1`, the activity change, negative = cytotoxicity is reported as “inactive”. In the case of `O=C(C[C@H]1C=C[C@@H](NC(=O)Nc2ccccc2F)[C@@H](CO)O1)NCc1ccc(Cl)cc1`, the activity change, negative = cytotoxicity is reported as “inactive”. For `COc1cccc(S(=O)(=O)N[C@H]2CC[C@H](CC(=O)NCc3ccncc3)O[C@@H]2CO)c1`, the activity change, negative = cytotoxicity was “inactive”. In the case of `O=C(C[C@H]1CC[C@@H](NC(=O)Nc2ccccc2F)[C@@H](CO)O1)NCc1ccc(Cl)cc1`, the activity change, negative = cytotoxicity is reported as “inactive”. With `COc1cccc(CNC(=O)C[C@@H]2C=C[C@H](NC(=O)C3CCC3)[C@H](CO)O2)c1` the activity change, negative = cytotoxicity was “inactive”. In the case of `O=C(NCC[C@@H]1CC[C@@H](NS(=O)(=O)c2ccccc2F)[C@@H](CO)O1)c1ccc(F)cc1`, the activity change, negative = cytotoxicity is reported as “inactive”. In the case of `O=C(C[C@@H]1CC[C@@H](NC(=O)c2ccncc2)[C@H](CO)O1)NCCc1ccncc1`, the activity change, negative = cytotoxicity is reported as “inactive”. For `COC(=O)[C@@]1(C)[C@H]2C(=O)N(Cc3ccccc3)C(=O)[C@H]2[C@H]2CN=C(SCc3ccc(C#N)cc3)N21`, the activity change, negative = cytotoxicity was “inactive”. In the case of `CN(C[C@H](Cc1ccccc1)N(C[C@H](c1ccccc1)N(CCc1ccccc1)N=O)N=O)N=O`, the activity change, negative = cytotoxicity is reported as “inactive”. With `Cc1ccc(C(c2nnnn2CS(=O)(=O)c2ccc(C)cc2)N2CCCC2)cc1` (centres undefined) the activity change, negative = cytotoxicity was “inactive”. For `N#Cc1ccc(C(c2nnnn2CCc2ccccc2)N2CCCCCC2)cc1` (centres undefined), the activity change, negative = cytotoxicity was “inactive”. For `COc1ccc(NC(=O)Nc2ccc3c(c2)C(=O)N([C@@H](C)CO)C[C@H](C)[C@H](CN(C)Cc2ccncc2)OCCCC[C@H](C)O3)cc1`, the activity change, negative = cytotoxicity was “inactive”. In the case of `Cc1ccc(C(C(=O)NC2CCCCC2)N(C(=O)c2csnn2)C2CCCC2)o1` (centres undefined), the activity change, negative = cytotoxicity is reported as “inactive”. For `Cc1ccc(-c2nnn(CC(=O)N(CC3CCCO3)C(C(=O)NC3CCCCC3)c3ccc(F)cc3)n2)o1` (centres undefined), the activity change, negative = cytotoxicity was “inactive”. With `COc1ccc(NC(=O)CN2CCC(C(N)=O)(N3CCCCC3)CC2)cc1` the activity change, negative = cytotoxicity was “inactive”. With `CC1CCN(C(=O)c2ncn3c2C(=O)N[C@@H](C)C3)CC1` the activity change, negative = cytotoxicity was “inactive”. For `COc1ccc(-c2cc(C3CCN(c4cc(Cl)nc(N)n4)CC3)[nH]n2)cc1`, the activity change, negative = cytotoxicity was “inactive”. With `CCOc1ccc(OCc2cccc(C(=O)N/N=C/c3cccnc3)c2)cc1` the activity change, negative = cytotoxicity was “inactive”. For `CC(c1nc2ccccc2c(=O)[nH]1)N(C)CCOc1ccc(Cl)cc1` (centres undefined), the activity change, negative = cytotoxicity was “inactive”. With `Cc1ccc(S(=O)(=O)N(C)C)cc1NC(=O)COc1ccccc1C(=O)Nc1ccccc1` the activity change, negative = cytotoxicity was “inactive”. In the case of `CC(C)CCN(C(=O)c1csnn1)C(C(=O)NC1CCCC1)c1ccc(F)cc1` (centres undefined), the activity change, negative = cytotoxicity is reported as “inactive”. For `Cc1ccccc1CCN(C(=O)c1csnn1)C(C(=O)NC1CCCC1)c1ccncc1` (centres undefined), the activity change, negative = cytotoxicity was “inactive”. For `COc1cc(NC2c3ccccc3C(=O)N2Cc2ccccc2)cc(OC)c1OC` (centres undefined), the activity change, negative = cytotoxicity was “inactive”. In the case of `CCOC(=O)c1ccc(NC2c3ncccc3C(=O)N2Cc2ccc(F)cc2)cc1` (centres undefined), the activity change, negative = cytotoxicity is reported as “inactive”. In the case of `COc1ccc(-c2cc(=O)oc3c(C)c(O)c(CN(C)C)cc23)cc1`, the activity change, negative = cytotoxicity is reported as “inactive”. With `COc1ccc(S(=O)(=O)NNC(=O)C2Cc3c(ccc4ccccc34)O2)cc1` (centres undefined) the activity change, negative = cytotoxicity was “inactive”. With `CC(C)n1c(NCCc2ccccc2)nc2c1c(=O)n(C)c(=O)n2C` the activity change, negative = cytotoxicity was “inactive”. For `CN(C)S(=O)(=O)c1ccc(N2CCCC2)c(C(=O)NCCc2ccc(F)cc2)c1`, the activity change, negative = cytotoxicity was “inactive”. With `CC[C@]1(C(=O)OC)[C@H]2C(=O)N(Cc3ccccc3)C(=O)[C@H]2[C@H]2CN=C(SCc3ccc(C)cc3)N21` the activity change, negative = cytotoxicity was “inactive”. With `COc1ccc(CCN2C(=O)c3[nH]nc(-c4ccccc4O)c3C2c2ccc(C)cc2)cc1OC` (centres undefined) the activity change, negative = cytotoxicity was “inactive”. With `COc1ccc(CCN2C(=O)c3[nH]nc(-c4ccccc4O)c3C2c2cccc(O)c2)cc1OC` (centres undefined) the activity change, negative = cytotoxicity was “inactive”. With `COc1ccc(OC)c(CN2C(=O)c3ccccc3C2c2nnnn2-c2c(C)cccc2C)c1` (centres undefined) the activity change, negative = cytotoxicity was “inactive”. In the case of `COCc1[nH]nc2c1C(c1ccc(F)cc1)N(Cc1ccccc1)C2=O` (centres undefined), the activity change, negative = cytotoxicity is reported as “inactive”.
